# Assay results from PubChem BioAssay.
# Values without a mark were called inactive.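 Rule for the calls: active = z-score of at least 1.8 in each of two replicates, scored against plate mean and spread of sample wells; inactive = the rest.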
# Assay: galactose survival enhancers in mitochondrial complex I cybrids – cell-based, galactose medium, ATP luminescence, primary screen (AID 1645843);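 note: positive z means more ATP and so rescue of galactose-driven cybrid death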
# Details: complex I mutant cybrid cells, 72 h, hits give high values
row,SMILES,z-score
1,COc1cccc(CC(=O)NCc2ccsc2)c1,-0.32
2,CC(CCCC(C)(C)O)CCNC(C1CC1)C1CC1 (centres undefined),-0.515
3,CC(Cc1cccnc1)n1cnc2sc3c(c2c1=O)CCCCC3 (centres undefined),0.91
4,CCC(C)(C)NCc1c(C)cc(C)c(CO)c1C,-0.525
5,Cc1ccc(CCC(=O)N(C)Cc2cnn(C(C)C)c2)cc1C,-0.565
6,O=C(c1ccccc1-c1nn[nH]n1)N1CCc2[nH]cnc2C1c1ccccn1 (centres undefined),0.23
7,Cc1cc(Cl)cc2c(=O)n(C(C)Cn3cccn3)cnc12 (centres undefined),-0.45
8,OCC1CCCN(C2CCN(c3ncnc4sccc34)CC2)C1 (centres undefined),1
9,Cc1cccc2c(C(=O)N(C)C(C)C)cc(-c3cnn(C(C)(C)C)c3)nc12,1.41
10,CN1CCN(C2CCCCCC2)CC1CCO (centres undefined),-0.575
11,CCC(CC)CN1CCC(NS(C)(=O)=O)CC1,-0.53
12,C=C1C2(C(=O)N3CCCC(C(=O)N4CCOCC4)C3)CCC(C2)C1(C)C (centres undefined),-0.555
13,COc1cc(OC2(C(=O)O)CCSCC2)ccc1CN1CCCNCC1,-0.23
14,O=C(c1cn2cccnc2n1)N1CCCC(Cn2cc(C3CCCC3)nn2)C1 (centres undefined),-0.49
15,CC(C)(C)c1cn(C2CCN(C(=O)CC3CCCCCC3)CC2)nn1,-0.225
16,CC(C)Cc1cn(C2CCN(C3Cc4ccccc4C3)CC2)nn1,-0.99
17,CCCN(C(=O)c1cccc(C#CC(C)(C)O)c1)C(CC)CC,-0.23
18,Cc1cc(C)c(CNC(C)CCCC(C)(C)O)c(C)c1CO (centres undefined),0.19
19,CCN1CC(Cn2cnc3c(C)c(C)ccc3c2=O)CC1=O (centres undefined),-0.145
20,Cc1nn(C)c(C)c1-c1ccnc(NCc2cnc3ccccn23)n1,-0.925
21,CCN(C(=O)c1cc(-c2cnc(C3CC3)nc2)nc2cc(C)ccc12)C(C)C,1.41
22,CC(CCc1ccc(O)cc1)NC1CCCCCC1 (centres undefined),-0.855
23,CCCCCN1C(=O)C2(CCN(C(=O)N3CCCC3)CC2)Nc2ccccc21,-1.2
24,CCn1ncc(NC(=O)Cn2cc(C)c(-c3ccc(Cl)s3)n2)n1,-0.01
